Data: PubChem BioAssay AID1779 (Sanford-Burnham Center for Chemical Genomics, 2009)
In all, about 290,000 compounds went through this assay and about 160 (0.055%) were called active. Cut-off read from the data, not from the text of the source: active = inhibition above about 50%; inactive = the rest. Shown is part of a subset that was picked to be rich in actives.

These compounds were tested against Tyrosine-protein phosphatase non-receptor type 22 (Homo sapiens) (UniProt Q9Y2R2) (assay: inhibitors of LYP phosphatase, biochemical, fluorescence intensity, uHTS (AID 1779;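 note: plate controls were vehicle with enzyme for no effect and no enzyme for full effect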)). Details: recombinant LYP phosphatase, at 11.5 µM, active compounds read high.
Sequence of Tyrosine-protein phosphatase non-receptor type 22 (Homo sapiens) (Q9Y2R2 whole entry, looked up): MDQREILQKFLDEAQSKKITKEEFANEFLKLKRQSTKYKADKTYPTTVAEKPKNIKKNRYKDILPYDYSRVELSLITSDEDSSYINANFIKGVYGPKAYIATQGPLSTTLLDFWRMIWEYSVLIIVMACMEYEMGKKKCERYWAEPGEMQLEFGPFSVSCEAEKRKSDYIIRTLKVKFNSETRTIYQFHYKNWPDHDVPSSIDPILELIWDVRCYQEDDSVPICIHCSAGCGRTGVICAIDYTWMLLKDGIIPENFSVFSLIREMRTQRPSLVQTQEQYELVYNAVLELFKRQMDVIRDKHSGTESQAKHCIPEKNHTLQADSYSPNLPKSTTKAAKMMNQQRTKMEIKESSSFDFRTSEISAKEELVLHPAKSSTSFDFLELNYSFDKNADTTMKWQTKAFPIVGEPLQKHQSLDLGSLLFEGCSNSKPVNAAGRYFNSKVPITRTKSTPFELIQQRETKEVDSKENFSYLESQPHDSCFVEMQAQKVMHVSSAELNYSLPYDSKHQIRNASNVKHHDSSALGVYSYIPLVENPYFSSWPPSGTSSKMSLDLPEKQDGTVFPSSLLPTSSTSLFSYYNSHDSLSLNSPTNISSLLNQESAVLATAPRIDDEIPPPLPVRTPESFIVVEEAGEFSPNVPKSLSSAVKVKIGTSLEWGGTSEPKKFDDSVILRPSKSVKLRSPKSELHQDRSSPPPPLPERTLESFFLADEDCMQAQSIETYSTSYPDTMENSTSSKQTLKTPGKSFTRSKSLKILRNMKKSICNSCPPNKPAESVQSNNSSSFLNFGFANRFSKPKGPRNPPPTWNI
For `COc1ccc(-n2c(/C=C/c3ccc(O)cc3)nc3ccccc3c2=O)cc1`, the inhibition was -7.8% (inactive). In the case of `COCc1cc(C2SCC(=O)Nc3c2c(=O)[nH]n3C(C)C)ccc1OC` (stereo not given), the inhibition is reported as -11.3% (inactive). With `Cc1nc2c(=O)n(C)c(=O)nc-2n(C)n1` the inhibition was 87.9% (active). For `Cc1cc(OC(=O)c2cccs2)c2c3c(c(=O)oc2c1)CCCC3`, the inhibition was 2.4% (inactive). With `CCN(CC)C(=O)c1ccc2c(c1)C1C(Cl)C(Sc3ccccc3[N+](=O)[O-])CC1C(C(=O)O)N2` (stereo not given) the inhibition was 6.1% (inactive). In the case of `CCOC(=O)C(O)(c1ccc(NC(=O)Oc2ccccc2)cc1)C(F)(F)F` (stereo not given), the inhibition is reported as -3.1% (inactive). For `CC(=O)c1ccc2c(c1)C1C(Cl)C(Sc3ccccc3[N+](=O)[O-])CC1C(c1ccccc1)N2` (stereo not given), the inhibition was 6% (inactive). With `Cn1ncnc2c(=O)n(C)c(=O)nc1-2` the inhibition was 71.9% (active). With `CCCCNC(=O)Nc1ccc(C(O)(C(=O)OCC)C(F)(F)F)cc1` (stereo not given) the inhibition was -8.2% (inactive). With `Cc1cccnc1-n1c(-c2ccccc2)nc2ccccc2c1=O` the inhibition was -1.3% (inactive). With `COc1ccccc1N1CCN(CCc2ccccc2)CC1` the inhibition was -7.3% (inactive). `CCN1CCN(c2ccc([N+](=O)[O-])cc2C=C2C(=O)NC(=O)NC2=O)CC1` was tested, and the inhibition was -8.1% (inactive). `O=c1c2ccccc2nc(-c2cccs2)n1-c1ccccc1` was tested, and the inhibition was -10.4% (inactive). In the case of `CCn1nc(/C=C/c2ccccc2)nc2c(=O)n(C)c(=O)nc1-2`, the inhibition is reported as 79.3% (active). In the case of `C=CCC1C(=O)NC(=S)NC1=O`, the inhibition is reported as 4.3% (inactive). For `CCC(=O)N1CC(=O)Nc2ccc(F)cc2C1c1ccc(F)cc1` (stereo not given), the inhibition was 1% (inactive). With `COc1ccc(-c2nn(CCC#N)cc2C(=O)Nc2ccccc2)cc1OC` the inhibition was -8% (inactive). `c1ccc2c(CN3CCOCC3)c[nH]c2c1` was tested, and the inhibition was -8.9% (inactive). For `CCOP(=O)(/C=C(\Cl)c1ccccc1)C(O)c1ccc(F)cc1` (stereo not given), the inhibition was -5.3% (inactive). For `O=P(Nc1ccccc1)(Nc1ccccc1)Oc1ccc(Cl)cc1`, the inhibition was -4% (inactive). With `CN(C)CC1CSCCC1(O)c1ccc(C(F)(F)F)cc1` (stereo not given) the inhibition was -5.6% (inactive). With `CCn1nc(-c2cccs2)nc2c(=O)n(C)c(=O)nc1-2` the inhibition was 52.8% (active). For `Cc1ccc(-c2nc3ccccc3c(=O)n2-c2ncccc2C)cc1`, the inhibition was -0.2% (inactive). In the case of `S=P(Nn1cnnc1)(c1ccccc1)c1ccccc1`, the inhibition is reported as 0.6% (inactive). For `N=C1c2ccccc2CN1NC(=O)c1ccc(Br)cc1`, the inhibition was -5.9% (inactive). In the case of `CCn1nc(-c2ccccc2)nc2c(=O)n(C)c(=O)nc1-2`, the inhibition is reported as 60.7% (active). In the case of `O=c1c2ccccc2nc(/C=C/c2ccccc2)n1-c1ccc(O)cc1`, the inhibition is reported as 3.1% (inactive). `COc1ccc(-n2c(-c3ccccc3)nc3ccccc3c2=O)cc1` was tested, and the inhibition was -9.9% (inactive). For `Cc1cccnc1-n1c(C)nc2ccccc2c1=O`, the inhibition was 90.2% (active). For `C=CCN1C(=O)NC(=O)C(Cc2ccc(OC)c(OC)c2)C1=O` (stereo not given), the inhibition was 3.4% (inactive). With `CCOC(=O)C(NC(=O)CCl)(Nc1ccc(C(O)(C(=O)OCC)C(F)(F)F)cc1)C(F)(F)F` (stereo not given) the inhibition was 82.4% (active). For `c1nc2nc3c(c(N4CCNCC4)n2n1)CCCC3`, the inhibition was -3.9% (inactive). With `CCOc1ccc(-n2c(-c3cccs3)nc3ccccc3c2=O)cc1` the inhibition was 8.8% (inactive). With `CCOC(=O)C(NC(=O)CC)(Nc1ccc(C(O)(C(=O)OCC)C(F)(F)F)cc1C)C(F)(F)F` (stereo not given) the inhibition was -6.6% (inactive). For `CCOC(=O)c1c(C)n(CC(O)CN2CCOCC2)c2cc(Br)c(OC)cc12` (stereo not given), the inhibition was -6.1% (inactive). In the case of `CCCc1nc2ccccc2c(=O)n1-c1ccc(OC)cc1`, the inhibition is reported as 2.2% (inactive). For `CN1CC(C(=O)c2ccc(F)cc2)C(c2ccc(F)cc2)C1` (stereo not given), the inhibition was -5.4% (inactive). With `CC(=O)c1ccc2c(c1)C1C(Cl)C(Sc3ccccc3[N+](=O)[O-])CC1C(C(=O)O)N2` (stereo not given) the inhibition was 51.4% (active). In the case of `CC(=O)C1C(=O)NC23CCCCC2C1c1ccccc1O3` (stereo not given), the inhibition is reported as 1.8% (inactive). `COc1ccc(C(=O)N2CCC3(CC2)OCCO3)cc1` was tested, and the inhibition was -5% (inactive).
